Among the data in PubChem BioAssay AID1259397 (Fisher Drug Discovery Resource Center, 2018) are inhibition values, retold here.

“And” between values parts separate entries of the source, which are not always exact repeats. Identical values can stand only once. The whole screen tested about 130,000 compounds, of which about 230 (0.18%) were called active. This excerpt belongs to a sample that is enriched for actives. Unmarked numbers belong to inactive results.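 How the source made its calls: active means inhibition of cGAS enzyme activity at or above 60%; inactive means the rest.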

Chain of Cyclic GMP-AMP synthase (Mus musculus) (Q8C6L5 whole entry, looked up): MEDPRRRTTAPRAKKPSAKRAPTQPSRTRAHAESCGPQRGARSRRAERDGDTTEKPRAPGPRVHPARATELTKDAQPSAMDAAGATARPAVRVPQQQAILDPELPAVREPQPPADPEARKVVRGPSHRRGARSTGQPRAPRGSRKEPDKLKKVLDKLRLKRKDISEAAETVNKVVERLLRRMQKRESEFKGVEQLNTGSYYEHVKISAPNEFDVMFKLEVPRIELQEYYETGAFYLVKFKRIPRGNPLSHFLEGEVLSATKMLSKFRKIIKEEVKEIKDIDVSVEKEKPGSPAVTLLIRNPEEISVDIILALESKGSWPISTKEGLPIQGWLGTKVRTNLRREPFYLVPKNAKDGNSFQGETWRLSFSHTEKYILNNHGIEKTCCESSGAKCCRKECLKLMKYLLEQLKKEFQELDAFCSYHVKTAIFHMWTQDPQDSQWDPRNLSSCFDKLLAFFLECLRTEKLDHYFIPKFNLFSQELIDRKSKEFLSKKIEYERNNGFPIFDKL

The experiment concerns the target Cyclic GMP-AMP synthase (Mus musculus) (UniProt Q8C6L5). The experiment is described as follows: inhibitors of Mus musculus cyclic GMP-AMP synthase, initial high-throughput assay, cell-free, RapidFire MS (AID 1259397).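 Further: enzyme stimulated by 45 bp dsDNA with ATP and GTP substrates; cGAMP share of summed cGAMP plus half ATP and half GTP signals.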 Particulars: recombinant mouse cGAS, cGAMP by RapidFire MS; at 12.5 µM; stronger effect = higher value.
Broadly, the inhibition is the drop in the measured response relative to a control, in per cent. With `Cc1c(C(=O)NCc2cccc([N+](=O)[O-])c2)sc(=O)n1CCc1ccccc1`, the inhibition is -3.1%.
Then `Cc1cc(C)n(CC2CCN(C(=O)C3CCN(S(C)(=O)=O)CC3)CC2)n1`, with -6.54%; and `C=C(C)Cn1c(N2CCN(Cc3cccc(C)c3)CC2)nc2c1c(=O)[nH]c(=O)n2C`, with -6.09%; and `COc1cccc(N2C[C@@H]3C[C@@H](c4cccs4)N4CCC[C@@]34C2=O)c1`, with -6.87%.
In the case of `COCCn1c(-c2cc(OC)ccc2OC)csc1=Nc1ccc(OC)cc1`, the inhibition is -17.5%.
With `COc1ccc(C2=CCN(C(=O)c3csc(NC(C)=O)n3)CC2)cc1` the figure was -5.03%; with `CC(C)Cc1ccc(C(=O)c2cccs2)cc1`, 2.67%.
Turning to `O=S(=O)(c1ccc2c(c1)OCCCO2)N1CCCC(c2nc3ccccc3s2)C1` (stereo unspecified), the inhibition was 10%.
With `COc1ccc(OC)c(NC(=O)C(C)N2CCN(Cc3ccc(Cl)s3)CC2)c1` (stereo unspecified) the figure was -4.59%.
Then `Cc1noc(C)c1C(=O)N1CCC1(C)C(=O)NS(=O)(=O)c1ccc(C#N)cc1` (stereo unspecified), with -9.56%.
On to `CCOc1cn2c(cc1=O)C(=O)N(CCNC(=O)c1ccc(C)cc1)CC2`, for which the inhibition was -4.57%.
Then `CCCN(C)CC1CCN(C(C)C(=O)Nc2ccc(C(F)(F)F)cc2)C1` (stereo unspecified), with 93.9% (active); and `O=C(CSc1nnc(-c2ccco2)o1)NC1CC1`, with -7.76%; and `O=S(=O)(NCc1ccccc1)NCc1csc(-c2cnccn2)n1`, with -34.7%.
Then `Cc1sc2ncn(CC(=O)c3ccc[nH]3)c(=O)c2c1C`, with 14.3%; and `COc1ccc(-c2csc(=Nc3cc(OC)cc(OC)c3)n2NC(=O)C(C)Oc2ccc(Cl)cc2C)cc1` (stereo unspecified), with 1.02%; and `COc1cc(NC(=O)[C@@H](C)N2Cc3ccc(NCC(C)C)nc3C2=O)cc(OC)c1`, with 7.27%.
With `Cn1c(=O)c2c(nc(CN3CCCCC3)n2Cc2cccc3ccccc23)n(C)c1=O` the figure was -3.06%; with `CCN(Cc1ccncc1)C(=O)C1CCC(=O)N(Cc2ccccn2)C1` (stereo unspecified), -3.05%.
In the case of `CC1C(=O)SC2(CCCCC2)N1c1ccc(Cl)cc1` (stereo unspecified), the inhibition is -10.1%.
With `CCO[C@H]1COC[C@@H]1NCC(=O)Nc1ccc(Cl)c(OC)c1` the figure was -5.39%; with `Cc1nn(C)c(C)c1C(=O)N(C)Cc1ccc(Cl)cc1`, -0.861%; with `Cc1cc(C)n(CCNC(=O)CN2CCN(c3ccc4c(c3)OCCO4)C2=O)n1`, -5.72%.
With `O=C(C=Cc1ccsc1)N1CCN(S(=O)(=O)c2cc(F)ccc2F)CC1` the figure was -8.87%; with `CCC(c1ccccc1)C1(O)OC(=O)c2ccccc21` (stereo unspecified), -3.91%.
Then `O=C(NCC1(c2ccc(F)cc2)CCCC1)C1CCN(C(=O)C2CC2)CC1`, with 0.199%; and `CC(C)(C)CN(CCO)Cc1ncc(C(C)(C)C)o1`, with -4.58%; and `O=C(O)c1cc(-c2ccccc2)nn1-c1ccc(Cl)cc1`, with -1.5%.
Regarding `Cc1ccc(C)c(C=C2SC(N3CCOCC3)=NC2=O)c1`, the inhibition is -2.54%.
As to `COc1ccccc1-c1n[nH]c(=S)n1-c1ccc(C)cc1`, the inhibition is -2.19%.
Then `CCCN1C(=O)CCc2cc(NC(=O)COC)ccc21`, with -1.31%; and `CCc1ccc(NC(=O)C(C)n2cc(C(F)(F)F)ccc2=O)cc1` (stereo unspecified), with -4.23%.
Then `Cc1nc2c(cnn2C(C)C)c(C)c1CCC(=O)NC1CCCC1`, with -7.8%.
With `CCCn1c(=O)n(C)c(=O)c2c(SCC(=O)C(C#N)=C(C)N)nc(CC(C)C)nc21` the figure was -1.38%; with `N#CC(Cc1ccccc1)NC(=O)/C=C/c1ccccc1Br` (stereo unspecified), 8.15%.
For the compound `O=C1CN(c2ccc(NC(=O)c3ccc4c(c3)COC4)cc2)CCN1`, the inhibition is -2.78%.
With `CC(C)(C)n1ncc2c(=O)n(NC(=O)c3ccc(C(F)(F)F)cc3)cnc21` the figure was -4.85%; with `CN=c1scc(-c2ccc(Br)cc2)n1N=Cc1cc(OC)c(OC)c(OC)c1`, -11.7%; with `COC(=O)NC(C)C(=O)NCc1cccnc1Oc1c(C)cccc1C` (stereo unspecified), -19.5%.
Then `Cc1ccsc1C(CNC(=O)c1cnn2ccn(C)c12)N(C)C` (stereo unspecified), with -20.4%.
In the case of `CCC(c1nnc(SC(C)C(N)=O)n1Cc1ccccc1)N(C)C` (stereo unspecified), the inhibition is -4.22%.
Then `CS(=O)(=O)Cc1nc(-c2cc3c(cc2F)NC(=O)CC3)cs1`, with -12.8%.
With `CN(Cc1ccc(Br)s1)C(=O)CSCc1ccc(C#N)cc1`, the inhibition was 7.87%.
With `COc1ccc(NC2CCCN(c3nc(C(F)(F)F)nc(C)c3C)C2)cc1` (stereo unspecified) the figure was -21.1%.
With `Cc1c(C)c(C)c(C(=O)C2CCN(C(=O)CC3NC(=O)NC3=O)CC2)c(C)c1C` (stereo unspecified) the figure was -1.46%; with `Cc1[nH]n2c(=O)c3c(nc2c1-c1cccc2ccccc12)CCCC3`, 1.14%.
With `O=C(CCn1c(=O)oc2cc(Cl)ccc21)N1CCN(c2ccccc2Cl)CC1` the figure was -7.84%; with `CCC(=O)N1CCN(c2ccc(Cl)cc2NC(=O)c2cccs2)CC1`, -6.87%; with `Cc1cc2nc3c(=O)[nH]c(=O)nc-3n(C[C@H](O)[C@H](O)[C@H](O)CO)c2cc1C`, 87.9% (active).
`Cc1ncc(-c2c(-c3ccccc3)ncn2Cc2csc(N)n2)[nH]1`: the inhibition was -18.8%.
Consider `O=C(NCCc1ccccc1)C1=COC2=NC(=O)N(Cc3ccccc3C(F)(F)F)CCN12`, for which the inhibition was -9.37%.
With `Cc1ccc(C(=O)NCC(NC(=O)c2ccc(C)nc2)C(C)C)cn1` (stereo unspecified) the figure was 3.43%; with `CCc1ccc(Cl)c(CC)c1NC(=O)c1cnccn1`, -4.79%.
For the compound `Cc1cn2c3c(=O)n(CCc4ccccc4)c(=O)n(C)c3nc2n1CCOCCO`, the inhibition is -7.78%.
Then `COc1ccc(OC)c(C2CCCN2Cn2nc(-c3ccccc3F)n(C)c2=S)c1` (stereo unspecified), with -6.22%.
With `CCOc1ccc(Cl)cc1S(=O)(=O)N1CCN(CCO)CC1`, the inhibition is -1.81%.
Take `O=[N+]([O-])c1cc(S(=O)(=O)C(F)(F)F)ccc1N1CCCC1`: the inhibition was -9.38%.
On to `CCn1ccnc1CN(C)C(=O)c1cc(COc2cccc3cnccc23)on1`, for which the inhibition is -1.51% and -6.44%.
With `Cc1cccc(NCCNC(=O)c2oc(Br)cc2C)n1` the figure was -6.38%.
With `CN(Cc1cn[nH]c1-c1ccc(F)cc1)C(=O)Cc1c[nH]c2ccccc12` the figure was -11.3%; with `CN(C)CCNc1cc(-c2n[nH]c(C(F)(F)F)n2)c2cc[nH]c2n1`, -6.32%.
